The subject of assay [1] is XIP peptide (Xip251-270) binding. The experiment in a line: XIP fragment 251-270 binding compounds – biochemical, small-molecule microarray, fluorescence 635/667 nm, 0.1 µg/mL protein, primary screen (AID 1182). The following applies: fluorescent protein binding, 635 nm, higher = more signal, called active from +8 up or from −8 down.
The subject of a further assay is XIP peptide (Xip251-270). The experiment in a line: compounds binding XIP fragment 251-270 – biochemical, small-molecule microarray, fluorescence 635/667 nm, 0.5 µg/mL protein, primary screen (AID 1183). The note with it: fluorescence 635 nm, higher = more signal.
Assay [2] can be described thus: blood-stage malaria parasite viability loss – strain 3D7, DAPI fluorescence, 100 nL, primary screen (AID 1184).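 Also: parasites grown inside human red blood cells in medium with human serum.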 The following applies: P. falciparum 3D7 growth, 3 d, higher = more signal.
Assay [3] addresses Homeobox protein Hox-A13 (Mus musculus) (UniProt Q62424). The experiment in a line: disruptors of Hoxa13 oligonucleotide interaction – biochemical, fluorescence polarization, labeled oligonucleotide, primary screen (AID 1185). The following applies: Hoxa13:DNA binding, 15 min, higher = more signal, called active from +8 up or from −8 down.
Assay [4] in a line: blockers of DNA damage checkpoint Chk1 activation – imaging, HeLa, hydroxyurea, phospho-Chk1 antibody, percent positive cells, primary screen (AID 1186). The following applies: hydroxyurea-induced phospho-Chk1 immunofluorescence imaging, higher = more signal.
The nature of assay [5]: blockers of DNA damage checkpoint Chk1 activation – imaging, HeLa, hydroxyurea, phospho-Chk1 nuclear intensity, primary screen (AID 1187). The following applies: hydroxyurea-induced phospho-Chk1 immunofluorescence imaging, higher = more signal.

The record followed here is PubChem BioAssay.

The source made the active and inactive calls. Unless noted, no rule for the calls is given here.

Chain of Homeobox protein Hox-A13 (Mus musculus) (Q62424 whole entry, looked up): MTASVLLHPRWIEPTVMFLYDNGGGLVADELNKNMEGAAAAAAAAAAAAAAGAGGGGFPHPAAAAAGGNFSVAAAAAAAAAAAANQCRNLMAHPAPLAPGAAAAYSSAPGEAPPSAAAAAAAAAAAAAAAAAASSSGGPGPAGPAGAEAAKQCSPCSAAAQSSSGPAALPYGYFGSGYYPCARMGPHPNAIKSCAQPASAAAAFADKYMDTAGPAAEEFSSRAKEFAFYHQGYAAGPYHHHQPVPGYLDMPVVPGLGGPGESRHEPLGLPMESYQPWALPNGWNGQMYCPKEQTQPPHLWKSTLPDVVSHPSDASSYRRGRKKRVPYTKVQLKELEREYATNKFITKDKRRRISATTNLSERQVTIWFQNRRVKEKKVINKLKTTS

Consider `COc1ccc(CCNC(=O)[C@@]2(Sc3ccc(C)cc3)CC(=O)N(Cc3cc(C(F)(F)F)cc(C(F)(F)F)c3)[C@@H]2c2ccc(CO)cc2)cc1`, for which the composite z-score was -0.461 (inactive) in assay [1] and 0.705 in the assay with XIP peptide (Xip251-270). Further, the z-score in assay [2] is 0.264; in assay [3], -2.57 (inactive); in assay [4], 0.132 (inactive); in assay [5] it was 0.282 (inactive).
As to `CN1C(=O)C2C=CC(C(O)c3ccc(-c4ccccc4)s3)N(Nc3ccccc3)C2C1=O` (configuration not stated), the figures for the composite z-score (in assay [1]; in the assay with XIP peptide (Xip251-270)) were 0.844 (inactive) and 0.753, respectively. Also, the z-score in assay [2] was 1.23; in assay [3], -4.68 (inactive); in assay [4] it was -0.11 (inactive); in assay [5] it was -0.316 (inactive).
As to `C=CCC(OC(C)=O)[C@@H]1[C@@H](N(Cc2cc3ccccc3o2)C(=O)c2cccc3ccccc23)c2cc(OCCCO)ccc2N1C(=O)c1ccc2ccccc2c1` (some centres not stated), the composite z-score in assay [1] was 0.0745 (inactive); in the assay on XIP peptide (Xip251-270), -0.611. The z-score was -2.65 in assay [2], -1.34 (inactive) in assay [3], -0.328 (inactive) in assay [4] and -0.0311 (inactive) in assay [5].
Regarding `CCOC(=O)C1=CCC(c2cc3ccccc3[nH]2)N(S(=O)(=O)c2ccccc2[N+](=O)[O-])C1` (configuration not stated), the composite z-score in assay [1] was -0.212 (inactive); in the assay on XIP peptide (Xip251-270), 0.817. The z-score in assay [2] was -0.65; in assay [3] it was -1.5 (inactive); in assay [4] it was -0.285 (inactive); in assay [5], -0.518 (inactive).
Turning to `C=C(COC)/C(=C/C[C@@H](OC(C)=O)c1ccccc1OCCO)c1cc(C(=O)OC)ccc1OC`, the composite z-score in assay [1] is -0.0801 (inactive); with XIP peptide (Xip251-270), 0.587. The z-score is -2.76 in assay [2], -4.47 (inactive) in assay [3], -0.503 (inactive) in assay [4] and 0.169 (inactive) in assay [5].
For `CN(C)CCCC[C@@H]1NC(=O)[C@@H]2C[C@H](C(=O)NCc3ccc(F)cc3)[C@H](c3ccc(O)cc3)N2C1=O`, the composite z-score was -0.23 (inactive) in assay [1] and 0.886 in the assay on XIP peptide (Xip251-270). The z-score was -0.532 in assay [2], -1.16 (inactive) in assay [3], 0.336 (inactive) in assay [4] and 0.142 (inactive) in assay [5].
In the case of `C=C(CCCC)/C(=C/C[C@H](OC(C)=O)c1cccc(OCCO)c1)c1cc(C(=O)OC)ccc1OC`, the composite z-score in assay [1] is 0.0894 (inactive); with XIP peptide (Xip251-270), -0.185. In addition, the z-score in assay [2] was -2.35; in assay [3] it was -4.24 (inactive); in assay [4], 0.0786 (inactive); in assay [5], 0.307 (inactive).
For `CC(C)C[C@H]1NC(=O)[C@H](Cc2ccccc2)NC(=O)[C@@]23C(=O)N[C@@H](Cc4ccccc4)C2[C@H](C)[C@@]2(C)O[C@H]2C3/C=C/C/C=C\CNC1=O` (some centres not stated), the figures for the composite z-score (in assay [1]; with XIP peptide (Xip251-270)) were 0.252 (inactive) and 0.718, respectively. Also, the z-score in assay [2] was -0.799; in assay [3] it was -7.8 (inactive); in assay [4] it was -0.157 (inactive); in assay [5], 0.005 (inactive).
Turning to `COC(=O)C1=CC(CCCO)=CC(C2CC2)N(Cc2cccc(OC(F)(F)F)c2)C=C1C(=O)OC` (configuration not stated), the composite z-score in assay [1] is 0.737 (inactive); in the assay with XIP peptide (Xip251-270) it was 0.668. In addition, the z-score in assay [2] was -1.37; in assay [3] it was -7.83 (inactive); in assay [4] it was -0.316 (inactive); in assay [5] it was -0.0702 (inactive).
Regarding `COC(=O)[C@@]1(Cc2ccc(F)cc2)[C@H]2c3cc(C(=O)N4CCCC4)n(CCO)c3C[C@H]2CN1C(=O)c1ccccc1`, the values for the composite z-score (in assay [1]; with XIP peptide (Xip251-270)) were -0.33 (inactive) and 0.676, respectively. The z-score in assay [2] was -1.26; in assay [3], -5.44 (inactive); in assay [4], -0.961 (inactive); in assay [5], -0.836 (inactive).
In the case of `C=C(COC)/C(=C/C[C@H](OC(=O)c1ccncc1)c1cccc(OCCO)c1)c1cnc2ccccc2c1`, the composite z-score was 4.42 (inactive) in assay [1] and 0.823 in the assay with XIP peptide (Xip251-270). Further, the z-score in assay [2] was -2.72; in assay [3], -4.94 (inactive); in assay [4], 0.321 (inactive); in assay [5], 0.275 (inactive).
For the molecule `CCCC[C@H]1OB(O)C[C@H]2C1=C(C)C[C@H]1C(=O)C=CC(=O)[C@H]12`, the figures for the composite z-score (in assay [1]; in the assay with XIP peptide (Xip251-270)) were 0.656 (inactive) and 0.229, respectively. Further, the z-score is -0.0202 in assay [2], -6.4 (inactive) in assay [3], 0.217 (inactive) in assay [4] and -0.0819 (inactive) in assay [5].
In the case of `COCCOC(=O)N1C(=O)[C@@]2(c3cc(C#CCCO)ccc31)[C@H](c1ccccc1OCCO)N1[C@H](c3ccccc3)[C@H](c3ccccc3)OC(=O)[C@H]1[C@@H]2C(=O)N1CCc2cc(OC)c(OC)cc2C1`, the composite z-score in assay [1] was 0.291 (inactive); in the assay on XIP peptide (Xip251-270), 0.816. Also, the z-score in assay [2] was -1.75; in assay [3], 0.0237 (inactive); in assay [4], -0.156 (inactive); in assay [5] it was 0.0652 (inactive).
On to `CCN(CC)c1ccc(N2CC=CC34O[C@@H]5C=CCOC(=O)[C@@H]5[C@H]3C(=O)N(CCO)[C@@H]4C2=O)cc1` (some centres not stated), for which the composite z-score is -0.228 (inactive) in assay [1] and -1.29 in the assay with XIP peptide (Xip251-270). The z-score was 0.738 in assay [2], -4.9 (inactive) in assay [3], -0.52 (inactive) in assay [4] and -0.456 (inactive) in assay [5].
As to `CC(C)CNC(=O)[C@@H]1c2ccccc2C(=O)N(C(C)C)[C@H]1c1ccc(CO)cc1`, the composite z-score in assay [1] was -0.885 (inactive); in the assay on XIP peptide (Xip251-270) it was 0.93. For the same molecule, the z-score in assay [2] is 0.643; in assay [3] it was -0.0386 (inactive); in assay [4] it was -0.586 (inactive); in assay [5], -0.784 (inactive).
Turning to `CCCCC(O)C1C=CC2C(=O)NC(=O)C2N1Nc1ccc(Cl)cc1Cl` (configuration not stated), the composite z-score was -0.0109 (inactive) in assay [1] and -0.405 in the assay on XIP peptide (Xip251-270). Besides, the z-score in assay [2] is -0.565; in assay [3], -4.78 (inactive); in assay [4] it was -0.515 (inactive); in assay [5], -0.438 (inactive).
As to `O=C1N(CCS(=O)(=O)c2ccccc2)c2ccccc2[C@@H]2OC(c3ccc(OCCCO)cc3)=N[C@]12CCS(=O)(=O)c1ccccc1`, the composite z-score in assay [1] was 3.92 (inactive); in the assay on XIP peptide (Xip251-270) it was 0.83. The z-score in assay [2] was -2.18; in assay [3], 0.806 (inactive); in assay [4], 0.38 (inactive); in assay [5] it was 0.682 (inactive).
